A selection: hits, their analogues and other compounds. The true share with any hit is near 11%.
AMA1 RON2 block – qHTS for Inhibitors of AMA1-RON; Towards Development of Antimalarial Drug Lead: Primary Screen | Plasmodium falciparum AMA1 (3D7) - RON2 peptide interaction | actives 0.2% (n = 360,000) | AID 720542, 2013 | Potency, µM (series often up to 58.2 µM), actives largely listed as inhibitors | AlphaScreen AMA1-biotinylated RON2 peptide binding; further: nearly all actives have a fitted effect of over 45% in size
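AMA1 (3D7) with his tag at 25 nM final met compounds first, then biotinylated RON2 peptide at 25 nM; detection used donor plus acceptor beads, 10 µg/mL apiece, read by AlphaScreen after 30 min at room temperature.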
Pf growth 48h – Primary qHTS for delayed death inhibitors of the malarial parasite plastid, 48 hour incubation; P. falciparum luciferase growth in erythrocytes, 48 h; Potency, µM (doses to about 28.7 µM), hits mostly inhibitors; actives 5.9% (n = 310,000)
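Growth was read as firefly luciferase luminescence after a 48 h, 37 C, 5% CO2 exposure of compounds to reporter-bearing P. falciparum cultures (0.1% parasitemia, 2% hematocrit final) in Albumax-supplemented RPMI 1640.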
HCV inh – qHTS Assay for Inhibitors of Hepatitis C Virus (HCV). Huh7.5.1 HCVcc-Cre infection, luciferase reporter, 44 h. actives 3.4% (n = 340,000). Potency, µM (highest dose often 41.8 µM), actives largely listed as inhibitors. AID 651820, 2012
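Cells (1,000/well) were plated 4 h before compound, then infected with HCVcc-Cre virus (~0.5 moi). After 44 h further culture, infection was read as luciferase luminescence following a 15 min substrate incubation at room temperature.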
Pf growth 96h – Primary qHTS for delayed death inhibitors of the malarial parasite plastid, 96 hour incubation. P. falciparum luciferase reporter growth, 96 h. AID 504834, 2011. actives 6.9% (n = 320,000). Potency, µM (highest dose often 28.7 µM), most hits filed as inhibitors
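Two parasite generations (96 h, 37 C, 5% CO2) of compound exposure in infected erythrocytes (0.05% parasitemia, 2% hematocrit). Luciferase-reporter P. falciparum; decreased luminescence indicates inhibited growth, aimed at apicoplast-acting delayed death.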
Large screens that a line does not name were inactive. The call rests on the fitted dose curve; in most records, active means well fitted curve in the direction sought with a large enough effect; inconclusive means small, poorly fitted or top-dose-only effect, or another doubt; inactive means no such curve, though single readings can be large; an effect the other way counts as inactive or inconclusive.

COc1ccccc1C(=O)NCCNc1ccc([N+](=O)[O-])cc1Cl	Pf growth 48h inconclusive, HCV inh inconclusive, Pf growth 96h inconclusive
Cc1cccc2cc(CN(Cc3cccs3)Cc3nnnn3Cc3ccccc3)c(=O)[nH]c12	Pf growth 48h inconclusive, HCV inh 10µM
Cc1ccccc1-c1cnc(C(O)c2c(C)ccc3ccccc23)[nH]1 (stereo unspecified)	none (no result: Pf growth 48h, HCV inh, Pf growth 96h)
O=C(CSc1nnc(-c2ccco2)c(-c2ccco2)n1)c1ccccc1	HCV inh 2.8µM, Pf growth 96h inconclusive
COc1ccc(CN2CCN(C(=O)c3cccc4ccccc34)CC2)cc1OC	AMA1 RON2 block inconclusive, Pf growth 96h inconclusive
Cc1c(Cl)cccc1NC(=O)CCN1C(=O)C2CC=CCC2C1=O (stereo unspecified)	Pf growth 96h 5.2µM (no result: HCV inh)
O=C(Nc1cccc(Br)c1)c1ccc(CN2CCc3ccccc3C2)cc1	HCV inh 2.24µM, Pf growth 96h 9.28µM
COc1ccccc1C(C)NC(=O)CCNC(=O)c1ccc(Cl)cc1 (stereo unspecified)	none (no result: Pf growth 48h, Pf growth 96h)
Cc1ccc(N=C2NC(=O)c3cc([N+](=O)[O-])ccc32)cc1	Pf growth 96h 4.1µM
Cc1cc(C)nc(SCc2nnc(SCC(=O)O)n2-c2ccccc2)n1	none
O=C(COC(=O)CNC(=O)c1ccc2c(c1)OCO2)Nc1ncc(Cl)cc1Cl	none
COc1ccc(/C=N/NC(=O)c2[nH]c3ccc(Br)cc3c2-c2ccccc2)c(C(=O)O)c1OC	none
CCC(=O)Nc1nn(C)c2nc3c(C)cccc3cc12	Pf growth 48h inconclusive, HCV inh 10µM
O=C(N/N=C/C(Cl)=C/c1ccc([N+](=O)[O-])cc1)C(=O)Nc1ccccc1C(=O)O	Pf growth 96h inconclusive
Cc1ccnc(NC(=O)c2ccc(Cl)c(S(=O)(=O)N3CCCCC3)c2)c1	Pf growth 48h inconclusive, HCV inh 13µM
Cn1nc(-c2ccc(C(=O)Nc3cccnc3)cc2)c2ccccc2c1=O	Pf growth 48h 6.57µM, Pf growth 96h inconclusive
O=C1CSC(=Nc2cc(Cl)ccc2Cl)N1	none
O=C(NCc1cccnc1)NC1CC(=O)N(c2ccc3c(c2)OCCO3)C1 (stereo unspecified)	Pf growth 96h inconclusive
c1ccc(-n2ncc3c(NCCN4CCOCC4)ncnc32)cc1	Pf growth 96h 12µM
c1ccc2c(c1)[nH]c1c3ccccc3sc21	HCV inh 11µM
COC(=O)C1C=CC(OC2OC(COC(C)=O)C(OC(C)=O)C(OC(C)=O)C2OC(C)=O)n2c(=O)n(-c3ccccc3)c(=O)n21 (stereo unspecified)	HCV inh 10µM (no result: Pf growth 48h, Pf growth 96h)
CCOc1ccc(NC(=O)CN(C)S(=O)(=O)c2ccc3c(c2)CCC(=O)N3)cc1	Pf growth 48h inconclusive, Pf growth 96h inconclusive
O=c1c2ccccc2c(C=Nc2ccc(S(=O)(=O)N3CCCCC3)cc2)c(O)n1-c1ccc(Cl)cn1	none
COC(=O)[C@@H](Cc1c[nH]c2ccccc12)NC(=O)c1ccc2c(c1)OCO2	none
CN(Cc1ccccc1)C(=O)COc1cccnc1[N+](=O)[O-]	none
C=CCN(C(=O)c1cccc(C(F)(F)F)c1)C1(C(=O)Nc2ccccc2)CCN(C(C)C)CC1	Pf growth 48h inconclusive, HCV inh inconclusive, Pf growth 96h 7.38µM
CCOC(=O)C1CCCN(C(=O)COc2ccc(S(=O)(=O)N(CC)c3ccccc3)cc2)C1 (stereo unspecified)	Pf growth 48h inconclusive
COc1ccc(NC(=O)CSc2nn3c(=O)c(C)nnc3s2)cc1	Pf growth 48h inconclusive, Pf growth 96h 12µM
Cc1ccc(OCC(=O)Nc2cc(Cl)ccc2-n2cncn2)c(C)c1	none (no result: Pf growth 48h, HCV inh, Pf growth 96h)
Cc1[nH]c2ccccc2c1N=Nc1ccccc1C(=O)O	Pf growth 48h inconclusive, Pf growth 96h 10.4µM
CCc1c(O)nc(SCC(=O)N(CC)CC)[nH]c1=O	Pf growth 48h inconclusive, Pf growth 96h 13.1µM
CCCN(C(=O)COC(=O)c1nc2nc(C)cc(C)n2n1)C1CCS(=O)(=O)C1 (stereo unspecified)	none
Cc1cccc(C)c1NC(=O)CN(C)C(=O)c1ccc(-c2cccc(C(F)(F)F)c2)o1	Pf growth 48h 12µM, HCV inh inconclusive, Pf growth 96h inconclusive
O=S(=O)(O)c1cc(O)c2c(O)c(N=Nc3cc(Cl)ccc3O)c(S(=O)(=O)O)cc2c1	none
CC[n+]1c(/C=C(/C)SC)sc2ccccc21	Pf growth 48h 1.65µM, HCV inh inconclusive, Pf growth 96h inconclusive
CCC(=O)Nc1cc2c3c(c1)CCC(=O)N3CCC2	Pf growth 96h inconclusive
CCCCN(Cc1ccco1)C(=O)C1CCCN(c2ncnc3c2nc2n3CCCCC2)C1 (stereo unspecified)	Pf growth 48h 9.28µM, HCV inh inconclusive
Cc1ccc(C(c2nnnn2CCc2ccccc2)N2CCSCC2)cc1 (stereo unspecified)	Pf growth 48h inconclusive (no result: Pf growth 96h)
COc1ccc(C(=O)NC(=S)Nc2ccc(N3CCCC3)cc2)cc1	none
O=C(c1nc2ccccn2c1CNCCCn1cccn1)N1CCCC1	Pf growth 96h 13µM
CSCc1c(C(=O)Nc2ccccc2N2CCOCC2)oc2ccccc12	Pf growth 48h 11.7µM
Cc1cc(O)c(-c2cc(C(=O)Nc3sc4c(c3C(=O)NCc3ccco3)CCC4)[nH]n2)cc1C	Pf growth 48h 1.2µM, HCV inh inconclusive, Pf growth 96h 1.9µM
CCc1noc(C)c1C(=O)N1CCN(S(=O)(=O)c2ccc(Br)cc2)CC1	none
CCN(CC)CCCNC(=O)c1cc(-c2ccc(O)cc2)on1	Pf growth 96h inconclusive (no result: Pf growth 48h)
Cc1ccc(C(NC(=O)NC(C)c2ccccc2)C(Cl)(Cl)Cl)cc1F (stereo unspecified)	Pf growth 48h 4.1µM, HCV inh 10µM, Pf growth 96h inconclusive
CCOC(=O)Cn1cnc2c(nnn2-c2cccc(OC)c2)c1=O	none
C=CCc1cccc(/C=N/NC(=O)C(C)Nc2cccc(C)c2)c1O (stereo unspecified)	Pf growth 48h 13µM, HCV inh inconclusive
CC(C)(C)NC(=O)C(c1ccc(-c2ccccc2)cc1)N(C[C@H]1CC[C@@H]([C@@H]2CC[C@H](CO)O2)O1)C(=O)c1ccc(C(C)(C)C)cc1 (stereo partly specified)	HCV inh inconclusive (no result: Pf growth 48h, Pf growth 96h)
COC(=O)c1[nH]c2cc(C)ccc2c1NC(=O)CN1CCN(c2ccccc2OC)CC1	Pf growth 48h inconclusive, HCV inh 10µM, Pf growth 96h inconclusive
CC(C)C[C@@H](CN1CCC[C@@H]1CN1C(=S)NC[C@@H]1Cc1ccc(O)cc1)N1C[C@H](Cc2ccc(O)cc2)N(CC2CCCCCC2)C1=S	none (no result: Pf growth 48h, HCV inh, Pf growth 96h)
CCN(c1ccccc1)S(=O)(=O)c1ccc(OC)c(NC(=O)Cc2ccccc2OC)c1	Pf growth 48h 12µM, HCV inh 10µM, Pf growth 96h 13µM
COc1ccc(NC(=O)C2Cc3ccccc3CN2C(=O)c2ccco2)cc1 (stereo unspecified)	none

Screening data (PubChem)
